Reference: PubChem BioAssay AID1554 (Broad Institute, 2009)
About 520 (0.17%) of roughly 300,000 compounds were called active. The full list was thinned out, with actives kept by preference. A number with no mark means an inactive call. No stated cut-off is given here; in the data, active means inhibition above about 50%; inconclusive means no clear call, values can overlap the other calls; inactive means below that.

Experiment: PubChem AID 1554
Details: BJeLR (HRASV12) viability, CellTiter-Glo ATP luminescence, 48 h; active compounds read high; concentration not given here

| SMILES | inhibition |
| --- | --- |
| CC[C@]1(O)C[C@@H]2CN(CCc3c([nH]c4ccccc34)[C@@](C(=O)OC)(c3cc4c(cc3OC)N(C)[C@H]3[C@@](O)(C(=O)OC)[C@H](OC(C)=O)[C@]5(CC)C=CCN6CC[C@]43[C@@H]65)C2)C1 | 69.1% (active) |
| CCOC(=O)c1cccc(NC(=O)CCn2nnc3ccccc32)c1 | 5.93% |
| CCCCCN1CC(O)=C(c2ccccc2)C1=N | -8.91% |
| CCOc1c(N2CCCCC2)c(=O)c1=O | 5.32% |
| CC(C)CN(C(=O)c1cccc(S(=O)(=O)N2CCCCC2)c1)C1CCS(=O)(=O)C1 (configuration not stated) | 2.4% |
| CC12C(=O)N(n3cnnc3)C(=O)C1C1C=CC2C1 (configuration not stated) | 6.14% |
| COc1cc(C(CCN2CCN(c3ccccc3)CC2)c2c(OC)cc(OC)c3ccc(=O)oc23)cc(OC)c1OC (configuration not stated) | -7.5% |
| CCOC(=O)c1sc(C)c2c1NC(C)(c1cccc3ccccc13)NC2=O (configuration not stated) | -6.51% |
| CC(C)Cc1nnc(NC(=O)CN2C(=O)NC3(CCCCC3)C2=O)s1 | 4.35% |
| CCOc1ccc(C(C)=O)cc1CSc1nnc(-c2ccncc2)n1CCOC | -17.6% |
| N#C/C(=C(\O)C(F)(F)F)c1nnc2n1CCCCC2 | -1.07% |
| O=c1[nH]snc1-c1c(Cl)cccc1Cl | 1.3% |
| COC(=O)CCSc1cc([N+](=O)[O-])cc2c1c(C1OCCS1)nn2-c1ccccc1 (configuration not stated) | 3.81% |
| CC1(C)O[C@H]2CC(=O)OCC23[C@H]2CC[C@@]4(C)[C@H](c5ccoc5)OC(=O)[C@H]5O[C@]54[C@]2(C)C(=O)C[C@@H]13 (some centres not stated) | 4.22% |
| Cc1ccc(O)c(/C=N/NC(=O)COc2ccc3c(C)cc(=O)oc3c2)c1 | -1.41% |
| CC[C@H]1CN2CCc3cc(OC)c(OC)cc3[C@@H]2C[C@@H]1C[C@H]1NCCc2cc(OC)c(OC)cc21 | 71.3% (active) |
| COc1ccc(NC(=O)CN(C)C(=O)c2ccc(NC3CC3)c([N+](=O)[O-])c2)cc1 | -1.94% |
| CCCOc1ccccc1C1CC(=O)Nc2cc3c(cc21)OCO3 (configuration not stated) | 21.8% |
| CC(C)n1c(-c2ccncc2)n[nH]c1=S | -1.2% |

| SMILES | inhibition |
| --- | --- |
| O=C(NCc1ccc2c(c1)OCO2)c1sccc1Br | -9.24% |
| COc1cc(CN2CCN(Cc3ccc(C)cc3)CC2)c([N+](=O)[O-])cc1OC | 1.71% |
| CCOC(=O)C1=C(c2ccc(OC)cc2)C(=O)c2ccccc2C1=O | 110% (active) |
| COc1ccc(N2CCN(C(C)=C3C(=O)c4ccccc4C3=O)CC2)cc1 | 2.27% |
| O=C(NNc1c2ccccc2nc2ccccc12)c1cc2ccccc2cc1O | 11.9% |
| CCCc1cc(=O)[nH]c(SCC(=O)c2cc(C)n(CCC)c2C)n1 | 0.606% |
| Cc1nnc(SC(C)C(=O)Nc2ccc(S(=O)(=O)NC3CCCCC3)cc2)s1 (configuration not stated) | -6.12% |
| CC(=O)c1ccc(N2Cc3ccccc3C2)cc1 | -5.06% |
| CC(=O)c1ccc(Oc2cc(C)nc(-n3nc(C)cc3C)n2)cc1 | 50.8% (active) |
| Cc1cc(Oc2ccc(Cl)cc2)nc(SCC(=O)c2ccccc2)n1 | -7.21% |
| COc1ccccc1N1CCN(C(=O)c2cc(=O)c3cc(C)ccc3o2)CC1 | 8.05% |
| Cc1c(NC(=O)Nc2cccc([N+](=O)[O-])c2)c(=O)n(-c2ccccc2)n1C | 1.78% |
| Cc1ccc(-c2nn(-c3ccccc3)cc2/C=N/NC(=O)c2ccc3c(c2)OCO3)cc1 | 11.4% |
| CCOc1ccc(OCCSc2nc3ccccc3n2CC(=O)O)cc1 | -3.19% |
| COc1cc(NS(=O)(=O)c2ccc(NC(=S)NC(=O)c3ccc(Br)cc3)cc2)ncn1 | -4.7% |
| CC[C@]1(O)CC2CN(CCc3c([nH]c4ccccc34)[C@@](C(=O)OC)(c3cc4c(cc3OC)N(C=O)[C@H]3[C@@](O)(C(=O)OC)[C@H](OC(C)=O)[C@]5(CC)C=CCN6CC[C@]43[C@@H]65)C2)C1 (some centres not stated) | 34.8% |
| COC(=O)c1ccc(OCC(O)CN(CCO)CC(O)Cn2ccc3ccccc32)cc1 (configuration not stated) | 1.45% |
| CCOC(=O)COc1ccc([N+](=O)[O-])cc1 | -3.89% |
| CN(C)N1C(N)=C(C#N)C(c2ccc(Br)cc2)C2=C1CCCC2=O (configuration not stated) | -10.4% |

| SMILES | inhibition |
| --- | --- |
| COc1cc(OC)cc(C(=O)N[C@H](C(=O)OCC(=O)NC(C)c2ccccc2)C(C)C)c1 (some centres not stated) | -3.17% |
| Cc1cc(=O)[nH]c(SCc2ccc(Cl)cc2)n1 | 0.607% |
| CCOC(=O)/C(=C\c1ccc([N+](=O)[O-])cc1)C(=O)c1cc(C(C)=O)c(Nc2ccccc2)s1 | 58.8% (active) |
| CC(NC(=O)CCCC1CCCCC1)c1ccc(S(N)(=O)=O)cc1 (configuration not stated) | 10.8% |
| OCCn1c(-c2ccccc2)csc1=Nc1ccccc1 | 3.02% |
| O=C(CNC(=O)c1ccccc1)Oc1ccc([N+](=O)[O-])cc1 | -1.21% |
| COc1ccc(COC(=O)NC(C(=O)O)c2ccccc2)cc1 (configuration not stated) | -0.701% |
| Brc1ccc2ncnc(NCc3cccnc3)c2c1 | 4.75% |
| CCCc1cc(=O)[nH]c(SCC(=O)c2c(N)n(CC(C)C)c(=O)n(C)c2=O)n1 | 63.2% (active) |
| S=c1[nH]ccn1-c1ccc(Cl)cc1 | 1.81% |
| C=CCn1c(SCC(=O)c2ccc(Br)cc2)nnc1C(C)NC(=O)Cc1ccc(OC)cc1 (configuration not stated) | 2.52% |
| CCOC(=O)c1c(N)sc2c1CCCC2=O | 7.59% |
| CC(=O)NCCc1ccc(S(=O)(=O)N(C)C2CCS(=O)(=O)C2)cc1 (configuration not stated) | 7.45% |
| COC(=O)c1ccc(COC(=O)c2c(C)nn(Cc3ccccc3Cl)c2Cl)o1 | -0.748% |
| CN(C)/C=C(\C#N)C(=O)c1cccnc1Oc1ccc(F)cc1F | -6.11% |
| O=C(CCC(=O)n1ncc2ccccc21)NCc1ccccc1Cl | 2.75% |
| CC(C)CNC(=S)NC(=O)c1ccc(Cl)cc1 | -11.5% |
| CC1(C)Oc2ccc3ccc(=O)oc3c2/C(=N/O)C1=O | 0.973% |
| COc1ccccc1CCC(=O)OCC(=O)N1CCN(S(=O)(=O)c2ccc(C)cc2C)CC1 | -5.89% |
